Among the data in PubChem BioAssay (EPA / NIEHS) are outcome and AC50 values, retold here.

Inconclusive results are not listed. Activity calls are given as the source filed them. How the source made its calls: active means hit-call score of the fitted dose curve at least 0.9, where 1 is the maximum; inconclusive means response in the unintended direction; inactive means score below 0.9.

A short description of assay [1]: Tanguay_ZF_120hpf_YSE_legacy: (Legacy) Oregon State University Tanguay Lab 120 Hour Post-fertilization zebrafish Assay for Yolk Sac Edema (AID 2283634).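 On AC50: actives raise the incidence of yolk sac edema above the DMSO baseline.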 The method in brief: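 Dechorionate (pronase, 4 hpf) → place one 6 hpf embryo per well → static compound exposure, sealed and foil-covered, 28C, to 120 hpf → record yolk sac edema as present or absent. Final DMSO 0.64%.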

Assay [2] is described as follows: Tanguay_ZF_120hpf_AXIS_legacy: (Legacy) Oregon State University Tanguay Lab 120 Hour Post-fertilization zebrafish Assay for Body Axis Malformation (AID 2283635).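 On AC50: potency for an increased fraction of larvae scored with body axis malformation.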 Summed up:
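Chorion is removed with pronase at 4 hpf, then single 6 hpf embryos are dosed (final DMSO 0.64%) and held statically at 28C in sealed, foil-covered plates. At 120 hpf body axis malformation is recorded as present or absent.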

The nature of assay [3]: Tanguay_ZF_120hpf_EYE_legacy: (Legacy) Oregon State University Tanguay Lab 120 Hour Post-fertilization zebrafish Assay for Eye Malformation (AID 2283636). The method in brief:
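5D wild-type embryos, pronase-dechorionated at 4 hpf; static exposure 6–120 hpf, 28C, dark; DMSO 0.64% final; 5uM trimethyltin chloride positive control. Binary eye-defect scoring at 120 hpf; dead embryos not scored.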

The nature of assay [4]: Tanguay_ZF_120hpf_SNOU_legacy: (Legacy) Oregon State University Tanguay Lab 120 Hour Post-fertilization zebrafish Assay for Snout Malformation (AID 2283637). The method in brief:
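Binary brightfield scoring of snout malformation at 120 hpf. Dechorionated 5D wild-type embryos, one per well, static exposure from 6 hpf at 28C, sealed and dark; final DMSO 0.64% (vol/vol), DMSO as baseline; 5uM trimethyltin chloride positive control.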

Assay [5] in a line: Tanguay_ZF_120hpf_JAW_legacy: (Legacy) Oregon State University Tanguay Lab 120 Hour Post-fertilization zebrafish Assay for Jaw Malformation (AID 2283638).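 On AC50: active means more embryos with jaw malformation than DMSO controls.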 Summed up:
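Steps: dechorionate 4 hpf embryos (pronase); plate 1/well at 6 hpf; add test chemical, 0.64% DMSO final; seal, cover, hold at 28C statically to 120 hpf; score jaw defect presence/absence microscopically. Dead embryos not scored.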

The nature of assay [6]: Tanguay_ZF_120hpf_OTIC_legacy: (Legacy) Oregon State University Tanguay Lab 120 Hour Post-fertilization zebrafish Assay for Otic Vesicle Malformation (AID 2283639). The method in brief:
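Wild-type zebrafish larvae, whole-embryo exposure from early stage to 120 hpf at 28C. Binary brightfield scoring of otic vesicle morphology, fitted in the positive direction against the DMSO baseline.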

A short description of assay [7]: Tanguay_ZF_120hpf_PE_legacy: (Legacy) Oregon State University Tanguay Lab 120 Hour Post-fertilization zebrafish Assay for Pericardial Edema (AID 2283640).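 On AC50: potency for increased incidence of pericardial edema versus DMSO baseline.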 Summed up:
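Embryos from wild-type 5D adults were staged, then dosed in 0.64% DMSO. They were kept sealed in the dark at 28C until 120 hpf. Pericardial edema was then recorded as present or absent.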

Assay [8] can be described thus: Tanguay_ZF_120hpf_BRAI_legacy: (Legacy) Oregon State University Tanguay Lab 120 Hour Post-fertilization zebrafish Assay for Brain Malformation (AID 2283641). The method in brief: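 Wild-type 5D larvae, static waterborne exposure to 120 hpf, 28C, 0.64% v/v DMSO. Brightfield scoring of brain defects, binary; dead embryos excluded. Positive ctrl 5uM trimethyltin chloride.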

Assay [9] in a line: Tanguay_ZF_120hpf_PFIN_legacy: (Legacy) Oregon State University Tanguay Lab 120 Hour Post-fertilization zebrafish Assay for Pectoral Fin Malformation (AID 2283648).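 Further: each larva judged yes or no for fin defect by brightfield with dead larvae skipped.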 Summed up: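 Binary pectoral fin malformation call at 120 hpf by brightfield microscopy; 5D wild-type zebrafish, chorion removed at 4 hpf, one embryo per well from 6 hpf, static exposure at 28C; DMSO (0.64% final) as baseline.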

Assay [10] is described as follows: Tanguay_ZF_120hpf_CFIN_legacy: (Legacy) Oregon State University Tanguay Lab 120 Hour Post-fertilization zebrafish Assay for Caudal Fin Malformation (AID 2283649). Summed up:
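Binary presence or absence of caudal fin malformation at 120 hpf, read by brightfield microscopy, with DMSO as baseline. Larvae came from 5D wild-type embryos exposed statically from 6 hpf at 28C after pronase dechorionation.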

A short description of assay [11]: Tanguay_ZF_120hpf_PIG_legacy: (Legacy) Oregon State University Tanguay Lab 120 Hour Post-fertilization zebrafish Assay for Pigmentation Malformation (AID 2283650). Summed up: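 Brightfield scoring of pigmentation malformation at 120 hpf, recorded as binary present/absent per larva. Exposure: dechorionated 5D wild-type embryos, one per well, static from 6 hpf at 28C, final DMSO 0.64% (vol/vol). Dead embryos not scored.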

The nature of assay [12]: Tanguay_ZF_120hpf_CIRC_legacy: (Legacy) Oregon State University Tanguay Lab 120 Hour Post-fertilization zebrafish Assay for Circulatory Malformation (AID 2283651). Summed up:
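Binary circulatory-malformation call at 120 hpf via brightfield imaging, relative to DMSO controls. Embryos (5D strain, chorion removed) received static, light-shielded exposure at 28C.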

Assay [13] in a line: Tanguay_ZF_120hpf_SWIM_legacy: (Legacy) Oregon State University Tanguay Lab 120 Hour Post-fertilization zebrafish Assay for Swim Bladder Malformation (AID 2283654).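 Further: swim bladder malformation in each larva scored yes or no under brightfield.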 Summed up: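 Tropical 5D embryos dechorionated at 4 hpf; 1 embryo/well from 6 hpf; static, sealed, dark exposure at 28C until 120 hpf; final DMSO 0.64%; 5uM trimethyltin chloride positive control; swim bladder defect recorded yes/no; dead embryos not scored.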

The nature of assay [14]: Tanguay_ZF_120hpf_TRUN_legacy: (Legacy) Oregon State University Tanguay Lab 120 Hour Post-fertilization zebrafish Assay for Truncated Body (AID 2283655). Summed up:
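Truncated body is recorded as a binary endpoint at 120 hpf by brightfield imaging of wild-type 5D larvae. Exposure runs statically from 6 hpf at 28C with 0.64% DMSO; embryos dying earlier are not scored.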

The nature of assay [15]: Tanguay_ZF_120hpf_SOMI_legacy: (Legacy) Oregon State University Tanguay Lab 120 Hour Post-fertilization zebrafish Assay for Somite Malformation (AID 2283647). Summed up:
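Read-out: presence or absence of somite malformation in 120 hpf larvae, gain-of-signal relative to DMSO baseline. Embryos lacked chorion (pronase, 4 hpf) and were exposed statically from 6 hpf at 28C; dead larvae not scored.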

The nature of assay [16]: Tanguay_ZF_120hpf_NC_legacy: (Legacy) Oregon State University Tanguay Lab 120 Hour Post-fertilization zebrafish Assay for Notochord and Tail Malformation (AID 2283656). The method in brief:
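Binary notochord-distortion calls, made by brightfield inspection, form the read-out; activity is fitted in the positive direction against DMSO. Exposure ran statically from 6 to 120 hpf at 28C with 0.64% DMSO.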

As for `Cc1ccn2nc(S(=O)(=O)Nc3c(F)cccc3F)nc2n1`, the molecule was classed as inactive in assay [1], in assay [2], in assay [3], in assay [4], in assay [5] and in assay [6]. Also, the call in assay [7], in assay [8], in assay [9], in assay [10], in assay [11] and in assay [12] was inactive. Besides, the call in assay [13] and in [14] was inactive.

What is called AC50 is the concentration giving half of the maximal activity seen. As for `CC(C)[C@H](C(=O)O[C@H](C#N)c1cccc(Oc2ccccc2)c1)c1ccc(Cl)cc1`, the AC50 in [1] is 3.2 µM (active); in [2], 1.96 µM (active); in assay [4] it was 2.25 µM (active); in assay [5], 5.13 µM (active); in assay [7], 5.21 µM (active); in [8], 4.07 µM (active). The AC50 in assay [15] is 1.15 µM (active); in assay [9], 1.17 µM (active); in [13] it was 4.25 µM (active). Further, the result in assay [6], in assay [10], in [11], in [12] and in [14] was inactive.

As to `CC(C1CC1)C(O)(Cn1cncn1)c1ccc(Cl)cc1` (centres undefined), the AC50 in [1] is 36.3 µM (active); in [2], 24.8 µM (active); in [3], 9.92 µM (active); in [4], 9.24 µM (active); in assay [5], 24.7 µM (active); in assay [7] it was 15.1 µM (active). In addition, the AC50 in assay [8] was 22.6 µM (active); in assay [9], 25.9 µM (active); in assay [13], 32.6 µM (active). In addition, the outcome in [10], in [11], in [12] and in [14] was inactive.

As for `CC(Oc1cccc(Cl)c1)C(=O)O` (centres undefined), the call in [1], in [2], in [3], in assay [4], in assay [5] and in assay [6] was inactive. Also, the outcome in assay [7], in assay [8], in [9], in assay [10], in [11] and in assay [12] was inactive. Also, the molecule was called inactive in assay [14] and in assay [16].

As to `CCCOCC(=Nc1ccc(Cl)cc1C(F)(F)F)n1ccnc1`, the result in [1], in assay [2], in assay [4], in [5], in [6] and in [7] was inactive. Further, the outcome in assay [8], in assay [15], in assay [9], in [10], in assay [11] and in [14] was inactive.

In the case of `CN(C)[C@@H]1C(=O)C(C(N)=O)=C(O)[C@@]2(O)C(=O)C3=C(O)c4c(O)cccc4[C@@](C)(O)[C@H]3[C@H](O)[C@@H]12`, the call in assay [1], in assay [2], in [3], in assay [4], in [5] and in assay [6] was inactive. For the same molecule, the call in assay [7], in assay [8], in assay [15], in assay [9], in assay [10] and in assay [12] was inactive. Moreover, the molecule was called inactive in assay [14].

In the case of `COP(=O)(OC)C(O)C(Cl)(Cl)Cl` (centres undefined), the AC50 in assay [1] is 56.1 µM (active). Also, the molecule was called inactive in assay [2], in assay [3], in [4], in assay [5], in [6] and in assay [7]. The outcome in assay [8], in assay [15], in assay [9], in assay [10], in assay [11] and in [12] was inactive. The result in [13], in assay [14] and in assay [16] was inactive.

`CCc1cnc(C2=NC(C)(C(C)C)C(=O)N2)c(C(=O)O)c1` (centres undefined): the call in [1], in assay [2], in assay [4], in assay [5], in [6] and in assay [7] was inactive. The molecule was called inactive in assay [8], in [15], in assay [9], in assay [10], in [11] and in assay [12]. Further, in [14], the outcome was inactive.
